Sampled rows, rich in hits. Any-hit rate of the full collection: about 12%.
L3MBTL1 block = inhibitors of human L3MBTL1. AlphaScreen L3MBTL1–H3K9me1 peptide binding. Potency, µM (highest dose often 57.1 µM), inactives show top-dose activity, negative = inhibition, hits mostly inhibitors. 230,000 tested, 0.66% active; further: on the % scale 0 is the no-effect control and ±100 the full control effect; nearly all actives have a fitted effect of over 60% in size
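L3MBTL1 50 nM + b-AHA-H3(1-15)K9me1 75 nM, 30 min RT; compound added, 30 min RT; streptavidin donor/Ni-chelate acceptor beads 10 ug/mL each final, 30 min RT dark; AlphaScreen read.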
BAZ2B block = blocks human BAZ2B; 360,000 tested, 4.4% active; AlphaScreen BAZ2B-H3K14Ac peptide displacement; Potency, µM (titrated, usually from 114 µM), for the others: at the highest dose activity change, negative = inhibition, usual class: inhibitors; AID 504333; Q9UIF8; further: on the % scale 0 is the no-effect control and ±100 the full control effect; nearly all actives have a fitted effect of over 60% in size
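Multi-concentration screen (max 110 uM) measuring displacement of acetylated histone H3 peptide from BAZ2B by AlphaScreen, using 50 nM protein, 50 nM peptide and 10 ug/mL streptavidin donor plus Ni-chelate acceptor beads.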
Sfp PPTase inh = inhibitors of Bacillus subtilis Sfp phosphopantetheinyl transferase. Q9F4F7. Biochemical Sfp PPTase activity, qHTS. Potency, µM, inactives show largest response in the series, negative = inhibition, usual class: inhibitors. 310,000 tested, 3.5% active. AID 1490;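 further: the enzyme is Sfp with the accession as filed and its product quenches rhodamine fluorescence; 0% = enzyme reaction without inhibitor and -100% = no enzyme wells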
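Step 1, compound plus 15 nM Sfp-PPTase, 15 min, room temperature. Step 2, add rhodamine-CoA (5 uM) and BHQ-2-YbbR (12.5 uM). Step 3, read 525/598 nm fluorescence at 0 and 30 min.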
HP1b binding inh = HP1-beta chromodomain-methylated histone interaction inhibition. 390,000 tested, 0.56% active. Potency, µM (top dose mostly 114 µM), without a hit: at the highest dose activity change, negative = inhibition, hits mostly inhibitors. P83916. AID 540317. AlphaScreen HP1-beta / biotin-H3K9me3 peptide binding; further: nearly all actives have a fitted effect of over 70% in size
Target sequence (P83916 whole entry, looked up): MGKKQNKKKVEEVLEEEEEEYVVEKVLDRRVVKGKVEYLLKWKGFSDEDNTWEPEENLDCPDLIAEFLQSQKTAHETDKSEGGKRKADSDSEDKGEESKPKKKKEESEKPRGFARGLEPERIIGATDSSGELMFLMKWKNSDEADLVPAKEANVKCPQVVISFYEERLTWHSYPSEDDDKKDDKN
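Compound inhibition of the preformed complex between 50 nM HP1-beta and 50 nM biotinylated H3K9me3 peptide was read by AlphaScreen. Buffer was PBS pH 7.4 with 0.01% Tween-20. Incubations ran 30 min at room temperature, with 10 ug/mL donor/acceptor beads.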
JMJD2A Tudor inh = inhibitors of human JMJD2A Tudor domain. 390,000 tested, 4.4% active. AID 504339. AlphaScreen JMJD2A-Tudor / H3K4me3 peptide binding. O75164. Potency, µM (series often up to 114 µM), without a hit: at the highest dose activity change, negative = inhibition, most hits filed as inhibitors; further: on the % scale 0 is the no-effect control and ±100 the full control effect; nearly all actives have a fitted effect of over 50% in size
G9a block = G9a (human) methyltransferase inhibition; Q96KQ7; G9a H3K9 monomethylation, AlphaScreen, 2 h; Potency, µM (top dose mostly 102 µM), inactives show top-dose activity, negative = inhibition, actives largely listed as inhibitors; 350,000 tested, 8.8% active; AID 504332; further: on the % scale 0 is the no-effect control and ±100 the full control effect; nearly all actives have a fitted effect of over 75% in size
Target sequence (Q96KQ7 913-1193 limits assumed): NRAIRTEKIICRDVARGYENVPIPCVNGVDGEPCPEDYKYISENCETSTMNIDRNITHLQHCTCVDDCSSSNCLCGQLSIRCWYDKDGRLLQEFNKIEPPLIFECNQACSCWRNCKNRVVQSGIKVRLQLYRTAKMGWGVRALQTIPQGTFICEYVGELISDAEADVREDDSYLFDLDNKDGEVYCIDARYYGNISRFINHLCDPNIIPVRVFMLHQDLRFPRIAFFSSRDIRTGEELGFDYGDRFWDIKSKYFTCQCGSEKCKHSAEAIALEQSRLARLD
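Enzyme 20 nM + cpd, 15 min RT; add b-H3K9 pep 500 nM / SAM 20 uM; 2 h RT; anti-H3K9me1 Ab 0.5 ug/mL + SA donor / anti-rabbit acceptor beads 20 ug/mL each, 10 min; AlphaScreen read.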
* = called active by the depositor; ? = inconclusive; . = no result shown; [ ] = dose if it differs, or a comment. The call rests on the fitted dose curve; in most records, active means well fitted curve in the direction sought with a large enough effect; inconclusive means small, poorly fitted or top-dose-only effect, or another doubt; inactive means no such curve, though single readings can be large; an effect the other way counts as inactive or inconclusive. Potency means the concentration at half of the fitted maximal effect.

SMILES	L3MBTL1 block	BAZ2B block	Sfp PPTase inh	HP1b binding inh	JMJD2A Tudor inh	G9a block
COc1ccc(Cn2c(=O)[nH]c3cc(C(=O)Nc4ccc(N5CCN(C)CC5)cc4)ccc32)cc1	?	?	-6%	-38%	?	45µM*
COc1ccccc1/C=C/C(=O)Nc1ccc(S(=O)(=O)Nc2cc(C)nc(C)n2)cc1	.	?	-4%	9%	-10%	35µM*
Cc1ccc(-c2cc(C(=O)N3CCN(c4ccc(F)cc4)CC3)c3ccccc3n2)o1	-20%	40µM*	25µM*	-17%	56µM*	45µM*
COc1cc(S(=O)(=O)N2CCOCC2)ccc1NC(=O)CSc1nnc(N)s1	6%	3%	3%	43%	5%	45µM*
Cc1cc(NC(=S)Nc2cccnc2)ccc1Br	.	-3%	-15%	21%	-21%	40µM*
Cn1cc(/C=N/Nc2ccccc2)c2ccccc21	-10%	40µM*	-3%	?	50µM*	13µM*
CCOC(=O)CC(NS(=O)(=O)c1ccc2[nH]cc(C(=O)O)c(=O)c2c1)c1ccc(OCC)c(OC)c1 (configuration not stated)	.	28µM*	8%	50µM*	22µM*	10µM*
Cc1oc(=O)c(NC(=O)c2ccc(Cl)cc2)cc1C(=O)c1ccccc1	11%	2%	8.9µM*	-11%	?	.
COCO[C@H]([C@@H](C)C=C(Br)Br)[C@@H](C)COCc1ccc(OC)cc1	.	.	-5%	116%	77%	.
O=S(=O)(NCc1ccc(F)cc1)c1ccc2[nH]c3c(c2c1)CCCCC3	.	-26%[57.1 µM]	.	?	45µM*	8.9µM*
CC(=O)Nc1nnc(-c2c(-c3ccccc3Cl)noc2C)o1	-9%	?	10%	15%	18µM*	-37%
CC(=O)O/N=C1\C(=O)N(Cc2ccc(C)cc2)c2ccccc21	1%	-29%	6%	1%	-32%	50µM*
Cc1[nH]n(-c2ccccc2)c(=O)c1-c1cccc(Cl)c1	12%	?	6%	8%	-10%	-16%[0.0925 µM]
Cc1c(P(=O)(c2ccccc2)c2ccccc2)c2ccccc2n1C	.	.	.	.	22µM*	.
CC(C)OC(=O)c1nn2c(C(F)(F)F)cc(-c3ccco3)nc2c1Cl	9%	-6%	6%	27%	-4%	?
O=C1CCCc2c1cc(-c1ccccc1)n2-c1ccccc1	-18%	25µM*	14%	?	40µM*	45µM*
CCc1nn2c(=O)cc(COC(=O)Cc3ccccc3)nc2s1	.	-1%	.	16%	-11%	2%[59 µM]
CC(=O)c1ccc(NC(=O)NCCc2c[nH]c3ccccc23)cc1	.	-36%	.	19%	?	-11%[59 µM]
CS(=O)(=O)N1N=C(c2ccco2)CC1c1ccccc1 (configuration not stated)	?	12%	-19%	36%	-4%	?
COC(=O)CCSc1cc(NCCOC(C)=O)c([N+](=O)[O-])c2nonc12	-3%	-11%	-2%	-6%[57 µM]	-8%[57.1 µM]	26%
CC(C)c1nc2ccc(C(=O)Nc3ccccc3F)cc2o1	.	-1%	.	21%[57 µM]	-8%	-4%[59 µM]
CCOc1cc(/C=C2/C(=N)N3C(=NC2=O)SN=C3S(=O)(=O)CC)ccc1OC(=O)c1ccco1	.	-34%	11%	-14%[57 µM]	?	40µM*
C#CCOCCOCCOCCNc1nc(N2CCN(C(=O)[C@H](CCC(=O)O)n3cc(C(N)CC(C)C)nn3)CC2)nc(N2CCN(C(=O)[C@H](Cc3cc4ccccc4[nH]3)n3cc(C(N)[C@H](C)CC)nn3)CC2)n1 (some centres not stated)	-23%	50µM*	3%	16%	56µM*	?
CCN1CCc2c(sc(NC(=S)NC(=O)c3ccco3)c2C(N)=O)C1	-14%	-34%	22µM*	?	?	20µM*
CC(C)OC(=O)c1cccnc1SCC(=O)N(C)c1ccccc1	.	9%	-4%	22%	-3%	3%
SMILES	L3MBTL1 block	BAZ2B block	Sfp PPTase inh	HP1b binding inh	JMJD2A Tudor inh	G9a block
S=c1[nH]c(-c2ccccc2)cs1	-8%	40µM*	79µM*	?	22µM*	1.4µM*
Cc1ccc(S(=O)(=O)NN2C(=O)/C(=C\c3ccc(Cl)cc3)SC2=S)cc1	.	-27%	17%	-20%	-28%	-10%
Cc1ccc(NC(=O)CCN2C(=O)c3cccc4cccc(c34)C2=O)cc1	.	?	-18%	25%	-17%	7%[59 µM]
COc1ccccc1C(=O)NCC(c1ccc(N(C)C)cc1)N1CCc2ccccc21 (configuration not stated)	.	10µM*	.	11µM*	11µM*	14µM*
Cc1cccc(NC(=O)CCS(=O)(=O)c2cc3c(cc2Cl)NC(=O)CO3)c1	.	-14%	26%	13%	16µM*	17%
Cc1cc(C)cc(NC(=O)c2cn3c4c(ccc(Cl)c4c2=O)OC(C)C3)c1 (configuration not stated)	.	-3%	.	30%	-10%	?
CCN(CC)c1ccc(N=Cc2ccccc2[N+](=O)[O-])cc1	28µM*	3.2µM*	50µM*	8.9µM*	8.9µM*	8.9µM*
C=CC[C@@H]1C=C[C@@H](O/N=C\[C@@H](NS(=O)(=O)c2ccc(C)cc2)[C@H](C)/C=C\CC(=O)OC)[C@@H](CO)O1	.	.	-10%	.	.	.
CCCN1CNc2c(c(=O)[nH]c(=S)n2CCCc2ccccc2)C1	.	.	.	46%	-9%	.
COc1cc(C(c2c(C)[nH][nH]c2=O)c2c(C)[nH][nH]c2=O)ccc1OC(C)C	-1%	?	0%	37%	-6%	-42%
NC(=O)CSc1nnc(NC(=O)C2CC(=O)N(c3ccc(F)cc3)C2)s1 (configuration not stated)	.	?	?	19%	-22%	.
O=C(CCCc1ccccc1)NC1CC(=O)N(c2ccc(F)cc2)C1 (configuration not stated)	.	0%	.	18%	-4%	12%[59 µM]
CC(=O)Nc1cccc(S(=O)(=O)N2CCCN(S(=O)(=O)c3ccc4c(c3)OCCO4)CC2)c1	.	.	.	.	-16%	.
N[C@@H](C(=O)O)c1ccc(O)c(C(=O)O)c1	.	.	?	25%	-24%	.
CCOc1ccccc1NC(=O)c1c(NCc2cccs2)sc2c1CCCCC2	.	-3%	.	0%	-23%	?
COCCCNC(=O)CCCCn1c(=O)c2ccccc2n(CC(=O)Nc2ccc(C)cc2C)c1=O	.	-5%	.	32%	-16%	4%[59 µM]
CCc1ccccc1-n1c(C)nc2cc(C(=O)NCCc3ccc(Cl)cc3)ccc21	.	-8%	.	-13%	-22%	-4%[59 µM]
